From PubChem BioAssay
Values without a mark were called inactive. The rule behind the calls is not given here.

Biological target: Pantothenate synthetase (Mycobacterium tuberculosis (strain ATCC 25618 / H37Rv)) (UniProt P9WIL5)
Test: Coupled enzyme confirmation of inhibitors against recombinant Mtb PanC (AID 375);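 note: 0% = full reaction with vehicle and 100% = no enzyme background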
Settings: coupled enzyme assay; at 10 µM, hits give high values

Chain of Pantothenate synthetase (Mycobacterium tuberculosis (strain ATCC 25618 / H37Rv)) (P9WIL5 whole entry, looked up): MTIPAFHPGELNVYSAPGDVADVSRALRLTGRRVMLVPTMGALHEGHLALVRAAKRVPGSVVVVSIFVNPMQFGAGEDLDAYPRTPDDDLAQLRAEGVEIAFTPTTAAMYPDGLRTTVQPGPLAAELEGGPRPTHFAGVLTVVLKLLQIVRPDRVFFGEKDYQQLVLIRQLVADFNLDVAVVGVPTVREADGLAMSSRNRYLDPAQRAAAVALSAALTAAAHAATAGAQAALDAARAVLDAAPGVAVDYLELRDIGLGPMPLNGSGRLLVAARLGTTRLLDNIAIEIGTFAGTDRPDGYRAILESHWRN

Row | Compound | inhibition
1 | COc1cc(CC(=O)Oc2ccc3c(c2)OCO3)cc(OC)c1OC | 0%
2 | COc1ccc(CC(=O)OCc2nnc(C3COc4ccccc4O3)o2)cc1OC (configuration not stated) | 0%
3 | O=C(O)COc1ccc(Oc2ccccc2)cc1 | 3%
4 | Cc1ccc2nc(NCCCN3CCOCC3)c(C=NCCCN3CCOCC3)c(=O)n2c1 | 0%
5 | CCCN1C2CCCC1CC(NC(=O)c1ccccc1F)C2 (configuration not stated) | 2%
6 | CCCN1CCN(C(=O)c2cn(CC(C)C)c(=O)c3cc(OC)c(OC)cc23)CC1 | 5%
7 | O=C(c1ccc(Br)o1)N(Cc1ccccc1)c1ccccn1 | 3%
8 | O=C(NCc1n[nH]c(=S)n1-c1ccc(F)cc1)c1ccco1 | 0%
9 | Nc1cc(N)cc(-c2nc3ccccc3o2)c1 | 4%
10 | CC(C(=O)NC1CCCCCC1)N(c1ccccc1)S(C)(=O)=O (configuration not stated) | 0%
11 | O=C(c1ccccc1Cl)N1CCc2ccccc2C1 | 0%
12 | CCOC(=O)C1CCN(c2c(NCCCN(CC)c3ccccc3)c(=O)c2=O)CC1 | 0%
13 | CN(C)C(CNC(=O)Nc1cccc(Cl)c1)c1cccnc1 (configuration not stated) | 0%
14 | COc1ccc(-c2nc3c(n2O)CCC/C3=N\O)cc1 | 0%
15 | CCOC(=O)C1=C(C)N(C)C(=O)NC1c1cccc(O)c1 (configuration not stated) | 0%
16 | CC(=O)NC(CCS(C)(=O)=O)C(=O)Nc1cc(C)on1 (configuration not stated) | 0%
17 | CCOc1ccc(NC(=O)c2ccncc2)cc1 | 0%
18 | COc1cccc(-c2nc(CS(=O)(=O)CC(=O)N3CCN(c4ccccn4)CC3)c(C)o2)c1 | 5%
19 | CC(=O)Nc1c(I)c(NC(C)=O)c(I)c(C(=O)O)c1I | 1%
20 | COc1ccc(OC)c(S(=O)(=O)N2CCC(C(=O)NCC3CCCO3)CC2)c1 (configuration not stated) | 7%
21 | CC(c1nnc(SCC(=O)Nc2sccc2C#N)n1-c1ccc(Cl)cc1)N(C)C (configuration not stated) | 0%
22 | NNC(=O)c1ccncc1 | 0%
23 | COC(=O)COc1ccc(C(=O)OC)cc1 | 2%
24 | C=CCN1C(=O)C2(C(C#N)=C(N)Oc3n[nH]c(CCC)c32)c2ccccc21 (configuration not stated) | 0%
25 | CN(C1CCS(=O)(=O)C1)S(=O)C12CC3CC(CC(C3)C1)C2 (configuration not stated) | 3%
26 | O=C(O)c1cc(O)c2c(c1)C(=O)c1cccc(O)c1C2=O | 9%
27 | O=C(Nc1ccc(F)cc1)N(CCCN1CCOCC1)Cc1cc2cc3c(cc2[nH]c1=O)OCO3 | 6%
